Out of some 290,000 compounds screened, about 3,000 (1%) were called active. Rule as the data show it: active = inhibition mostly above about 36% (no sharp cut-off); inactive = mostly below about 34%. For the sample, actives were picked, then their nearest neighbours and some compounds at random.

The assay can be described thus: inhibition of NOD1-driven NF-kB reporter – cell-based, luminescence, uHTS, primary screen (AID 1578).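 Also: HEK-293T reporter cells stimulated with the NOD1 agonist gamma-tri-DAP.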 As to conditions: NOD1-driven NF-kB luciferase reporter cells, at 4 µM, stronger effect = higher value.
A word on the inhibition: it is the change of the read-out against control, counted positive when it falls. Take `CC1=NN(c2ccccc2)C(=O)/C1=C/C=C/c1ccccc1`: the inhibition was 31.6% (inactive).

Take `O=C(NC(=O)c1ccccc1)Nc1ccccn1`: the inhibition was 64.2% (active).

`O=C1/C(=C\c2ccccc2)CCc2c1[nH]c1ccccc21`: the inhibition was -31.1% (inactive).

With `CCOC(=O)[C@@H]1[C@H]2COc3ccc(Br)cc3[C@H]2N2C(=O)N(c3ccc(C)cc3)C(=O)[C@]12C`, the inhibition is -18.3% (inactive).

In the case of `CC(C(=O)O/N=C(\N)c1ccccn1)c1ccc([N+](=O)[O-])cc1` (stereo not drawn), the inhibition was -16.2% (inactive).

As for `COc1ccc(C(=O)C2CCCN(Cc3cc(Cl)ccc3O)C2)c(OC)c1` (stereo not drawn), the inhibition is -3.1% (inactive).

On to `CCOc1ccc(C(=O)OCc2nnc(-c3cccs3)o2)cc1OC`, for which the inhibition is -3.4% (inactive).

As to `CC1/C(=N/O)CC(c2ccco2)NC1c1ccco1` (stereo not drawn), the inhibition is -0.7% (inactive).

For the compound `COc1ccc2[nH]c3c(c2c1)CC(C)NC3=O` (stereo not drawn), the inhibition was 87% (active).

For `OC(CNCC1COc2ccccc2O1)COc1ccc(Cl)cc1` (stereo not drawn), the inhibition was -12.2% (inactive).

On to `COc1ccc(N(CC(=O)NCc2ccco2)C(=O)CCC(=O)Nc2nccs2)c(OC)c1`, for which the inhibition is -20.5% (inactive).

Turning to `Cn1c2ccccc2c(=O)c2ccc(C#CC3(N)CCCCC3)cc21`, the inhibition is 30.6% (inactive).

Consider `CCc1nc(NCc2ccc3c(c2)OCO3)c2oc3ccccc3c2n1`, for which the inhibition is 23.2% (inactive).

In the case of `COCCCn1c(SCCc2ccccc2)nc2cc(OC)c(OC)cc2c1=N`, the inhibition was 49.8% (active).

With `Cn1nc([N+](=O)[O-])c(C(C#N)c2ccccn2)c(Cl)c1=O` (stereo not drawn), the inhibition is -21.4% (inactive).

With `CC(C)n1cc(CN2CCC(n3nccc3NC(=O)CCCc3ccccc3)CC2)cn1`, the inhibition was -24.8% (inactive).

As for `Cc1ccc2cc(CCNC(=O)c3cccc([N+](=O)[O-])c3)c(=O)[nH]c2c1`, the inhibition is 26.4% (inactive).

In the case of `CCc1ccccc1NC(=O)c1cc(-c2ccc(OC)cc2)on1`, the inhibition is -2% (inactive).

Consider `CCCCOc1ccc(/C=C/C(=O)Nc2ccc([N+](=O)[O-])cc2C)cc1`, for which the inhibition is -22.5% (inactive).

As for `COC(=O)c1cccc(NC(=O)NC(=O)c2ccccc2Cl)c1`, the inhibition was 30% (active).

In the case of `CCOc1ccc(-c2nc(N)ncc2-c2ccccc2)c(O)c1`, the inhibition was 2.9% (inactive).

Turning to `CCOC(=O)c1c(C)oc2c1C(=O)c1ccccc1C2=O`, the inhibition was -38.5% (inactive).

For the compound `Cc1cc(-n2cnc(-c3cn[nH]c3C)n2)no1`, the inhibition was -8.9% (inactive).

Consider `CC(C)N(C(=O)COC(=O)c1ccccc1C(=O)c1ccc(Cl)c([N+](=O)[O-])c1)C(C)C`, for which the inhibition was -13.9% (inactive).

Turning to `Cc1nn(-c2nc3ccccc3[nH]2)c(N)c1-c1ccccc1`, the inhibition is -44.1% (inactive).

As to `CC(=O)OC1CCC(OC(C)=O)c2c1n([O-])c(C)c(C)[n+]2=O` (stereo not drawn), the inhibition is 79.5% (active).

In the case of `O=C(Nc1cccnc1)c1cccc(S(=O)(=O)N2CCOCC2)c1`, the inhibition was -21% (inactive).

In the case of `O=c1oc2ccccc2cc1-c1ccccc1`, the inhibition was -31.9% (inactive).

As for `CCOc1ccc(C(=O)Nc2nnc(S(=O)(=O)N3CCCCC3)s2)cc1`, the inhibition was 2.6% (inactive).

Consider `Cc1ccc2c(c1)C1CN(C)CCC1N2C(=S)NC(=O)c1ccc(Cl)cc1Cl` (stereo not drawn), for which the inhibition is -10.8% (inactive).

Consider `Cc1c(C)c2ccc(O)c(CN3CCCC3)c2oc1=O`, for which the inhibition was 15.3% (inactive).

Consider `Cc1cc(C)nc(N/N=C/c2ccccc2OCc2ccccc2)n1`, for which the inhibition was -24.5% (inactive).

Regarding `O=C(O)Cc1sc(-c2ccccc2Cl)nc1-c1ccccc1`, the inhibition was 44% (active).

With `CCN1CCN(Cc2ccc(NC(=O)c3ccc(C)c(NC(=O)C(=O)c4c[nH]c5ccccc45)c3)cc2C(F)(F)F)CC1`, the inhibition is 67.1% (active).

`O=C(CCC(=O)Nc1nnc(C2CCCCC2)s1)NCc1ccc(F)cc1`: the inhibition is -10.8% (inactive).

As for `CC(C)(C)c1[nH]nc2c1C(c1ccncc1)C(C#N)=C(N)O2` (stereo not drawn), the inhibition was -8.8% (inactive).

With `Cc1ccc(CN2C(=O)CSC2c2ccc(F)cc2)cc1` (stereo not drawn), the inhibition was -22.3% (inactive).

In the case of `Cc1ccc(C(=O)NC(C(=O)Nc2ccccc2)c2ccccc2)cc1` (stereo not drawn), the inhibition was -3.5% (inactive).

Consider `COc1ccc(Oc2ccc(/C=N/NC(=O)c3cccnc3)cc2[N+](=O)[O-])cc1`, for which the inhibition is -17.7% (inactive).

In the case of `CC(=O)c1cccc(NC(=S)Nc2ccn(Cc3cccc4ccccc34)n2)c1`, the inhibition was -5.1% (inactive).

As to `CN(C(=O)COC(=O)/C=C/c1ccc(C(F)(F)F)cc1)C1CCS(=O)(=O)C1` (stereo not drawn), the inhibition was -16.9% (inactive).

`Cc1cc(C(=O)CSc2nnc(-c3ccco3)o2)c(C)n1Cc1ccco1`: the inhibition is 3.1% (inactive).

As to `Cc1ccc(C(=O)n2c(N)nc3ccccc32)cc1`, the inhibition is 41.2% (active).

As to `Cc1ccc(C)c(NC(=O)C2CC(O)CN2C(=O)OCc2ccccc2)c1` (stereo not drawn), the inhibition is 4.8% (inactive).

As for `Cc1ccc(/C=N/Nc2cccc(C(=O)O)c2)s1`, the inhibition was 4.1% (inactive).

Consider `COC(=O)c1ccc(CSc2cc(C)c3cccc(C)c3n2)o1`, for which the inhibition was -10.2% (inactive).

Turning to `CC1=CC(C)(C)Nc2ccc(OC(=O)CN3C(=O)c4ccccc4C3=O)cc21`, the inhibition is 21.8% (inactive).

With `CCN1C=C(Cc2cccs2)C2=C(C1)C(c1cccs1)C(C#N)=C(N)O2` (stereo not drawn), the inhibition is 30.4% (inactive).

Regarding `O=S(=O)(O)c1cccc2c(N=Nc3ccc(O)c4ncccc34)cccc12`, the inhibition is 25.1% (inactive).

Take `O=S(=O)(NCc1ccc(F)cc1)c1ccc(-n2cnnn2)cc1`: the inhibition is -14.1% (inactive).

For `O=C(CCl)Nc1cccc(Oc2cnccn2)c1`, the inhibition is 32.3% (active).

Regarding `COC(=O)[C@@]1(Cc2ccc(F)cc2)[C@@H]2[C@@H](CC(=O)[C@H]2CC(=O)C(=O)N(C)C)CN1C(=O)c1ccccc1`, the inhibition is -29.5% (inactive).

Consider `Fc1ccc(-n2ncc3c(SCc4cccnc4)ncnc32)cc1`, for which the inhibition is -6.1% (inactive).

On to `Cn1c(SCC(=O)NC(=O)CN2CCCC2=O)nnc1-c1ccc(F)cc1`, for which the inhibition is -11.6% (inactive).

In the case of `CCOC(=O)/C(=C/c1ccc(OC(=O)c2ccccc2)cc1)C(C)=O`, the inhibition was -13.5% (inactive).

For the compound `NS(=O)(=O)c1ccc(NC(=S)NCc2ccc(Cl)cc2)cc1`, the inhibition is 4.1% (inactive).

As for `Oc1ccccc1C=Nc1ccccc1-c1nc2ccccc2[nH]1`, the inhibition is -7.6% (inactive).

In the case of `CC(=O)c1cccc(NC(=O)Nc2ccc3c(c2)OCO3)c1`, the inhibition was -20.8% (inactive).

`Cc1cc(C)cc(NC(=O)C2CCN(S(=O)(=O)c3ccc4c(c3)NC(=O)C(C)S4)CC2)c1` (stereo not drawn): the inhibition was -10.4% (inactive).

Turning to `CCCn1c(SCC(=O)Nc2nnc(C(C)C)s2)nc2c1c(=O)n(C)c(=O)n2C`, the inhibition is 34% (inactive).

With `CCOc1ccc(NC(=O)CSc2nnc(N)s2)c([N+](=O)[O-])c1`, the inhibition was -24.6% (inactive).

For `O=C(CCl)N(c1ccccc1)C1CCCCC1`, the inhibition is 34.4% (inactive).

For `CCOc1ccccc1NC(=O)c1sc2ncn(CC(=O)N3CCOCC3)c(=O)c2c1C`, the inhibition was 1.5% (inactive).

On to `NC(=O)c1ccccc1NC(=O)c1ccccc1S(=O)(=O)c1ccccc1[N+](=O)[O-]`, for which the inhibition is -18.3% (inactive).

Consider `COc1ccc(C(CCN(Cc2ccc(OC)c(OC)c2)C(=O)CCl)c2ccccc2)cc1` (stereo not drawn), for which the inhibition was 82.9% (active).

In the case of `COc1ccccc1C(=O)NCCC(=O)NCCOc1ccccc1`, the inhibition is 7.7% (inactive).

For the compound `CC1Cc2cc(S(=O)(=O)NCc3ccccc3)ccc2N1C(=O)C1CC1` (stereo not drawn), the inhibition was -4.7% (inactive).

`COc1ccccc1N1CCN(CCC(=O)Nc2cccc(Cl)c2)CC1`: the inhibition was -7.2% (inactive).

As for `CCN1/C(=C/C(C)=O)Sc2ccc(OC)cc21`, the inhibition was 53% (active).

Turning to `CCOC(=O)C1CCN(C(=O)COC(=O)COc2ccc(Cl)cc2)CC1`, the inhibition was -16% (inactive).

For the compound `O=C(c1nc2ccc(Cl)cn2c1CN1CCC[C@H]1CO)N1CCCCCCC1`, the inhibition is -22% (inactive).

Consider `CCOC(=O)c1c(-c2ccc(C)o2)csc1NC(=S)NC(=O)N(C)C`, for which the inhibition was 97.4% (active).

For `CCCCc1c(C)c(C#N)c2nc3ccccc3n2c1Cl`, the inhibition is 101% (active).

As to `COc1cccc2c1OC1(C)CC2NC(=O)N1c1cccc(C(=O)N2CCN(c3ccccn3)CC2)c1` (stereo not drawn), the inhibition was -17.8% (inactive).

Consider `O=c1[nH]c2ccc(Cl)cc2c(-c2ccccc2)c1SC(=S)N1CCCCC1`, for which the inhibition is 47% (inactive).

For the compound `CN(C)CCNC(=O)c1c(CSc2ccccc2)noc1C(=O)NCc1ccccc1`, the inhibition was -3.7% (inactive).

For the compound `Nc1nc2c(s1)CCc1ccccc1-2`, the inhibition was -11.8% (inactive).

`CN(C)CCCN(Cc1ccccc1)C(=S)NCc1ccccc1`: the inhibition is -3.5% (inactive).

Take `CCOC(=O)N1CCc2c(sc(NC(=O)C3=COCCO3)c2C(N)=O)C1`: the inhibition was -29.7% (inactive).

For `CN(c1ncnc(N)c1[N+](=O)[O-])C1CCS(=O)(=O)C1` (stereo not drawn), the inhibition was 58% (active).

Take `NC(=O)C1CCN(Cc2ccc(OCc3ccccc3)cc2)CC1`: the inhibition was -29.8% (inactive).

`Cc1ccc(CNC(=O)Cc2ccc(-n3cccc3)cc2)cc1`: the inhibition is -32.1% (inactive).

For the compound `N=C1/C(=C/c2cccs2)C(=O)N=C2SN=C(SCc3ccccc3)N12`, the inhibition was 80.4% (active).

Regarding `Cc1ccc(C)c(N2CCN(CCCNC(=O)Cn3cc4c(n3)CCC(C)C4)CC2)c1` (stereo not drawn), the inhibition was -16.2% (inactive).

As to `C(=N\Nc1nc(N2CCCC2)nc(N2CCCC2)n1)/c1ccccc1OCc1ccccc1`, the inhibition is 7.9% (inactive).

As to `N#CCc1c(C#N)c(N)nc(N2CCCC(O)C2)c1C#N` (stereo not drawn), the inhibition was -18.2% (inactive).

In the case of `Cc1ccc(C(=O)NC(=S)N2CCN(C)CC2)cc1`, the inhibition was -21.2% (inactive).

With `O=c1c2[nH]c3ccc(F)cc3c2ncn1CCC1=CCCCC1`, the inhibition is -0.7% (inactive).

For the compound `COc1ccc(CCC(=O)NC(C)C)cc1`, the inhibition was -11.1% (inactive).

Turning to `COc1cccc(-c2nc(C(=O)NCC3CCCO3)cc3c2[nH]c2ccccc23)c1` (stereo not drawn), the inhibition is 51.4% (inactive).

On to `O=C(CN1C(=O)C2CC=CCC2C1=O)NC1CCCCC1` (stereo not drawn), for which the inhibition is -35.5% (inactive).

With `O=C(NC1CCCC1)C(c1ccc(F)cc1)N(C(=O)c1csnn1)c1ccccc1` (stereo not drawn), the inhibition is -27.7% (inactive).

In the case of `CC(C)(C)n1nc(-c2ccc(Cl)cc2)c2c(N)ncnc21`, the inhibition is 54.6% (inactive).

Turning to `COC(=O)CSc1nnc(CNC(=O)c2cccs2)n1-c1cccc(C)c1`, the inhibition is -22.2% (inactive).

As for `Cc1ccc(-c2nc(NCc3ccco3)n(S(C)(=O)=O)n2)cc1`, the inhibition is -21.9% (inactive).

In the case of `COc1ccccc1CNC(=O)c1cc(C(=O)CC(C)C)c[nH]1`, the inhibition was -11% (inactive).

As to `CCOC(=O)c1ccc(NC(=O)C2(c3ccccc3)CCCC2)cc1`, the inhibition is 14% (inactive).

`Cc1nc2c(c(C)nn2-c2ccccc2)c(C)c1Cl`: the inhibition was 6.2% (inactive).

The values are drawn from PubChem BioAssay AID1578 (Sanford-Burnham Center for Chemical Genomics, 2009).
